ChEMBL document CHEMBL2218924, “A broad activity screen in support of a chemogenomic map for kinase signalling research and drug discovery” (Biochem J, 2013)

Assays:
[1] = target: T1, Ephrin type-A receptor 3 (Homo sapiens) (UniProt P29320); conditions: at 10 µM
T1 sequence (whole entry): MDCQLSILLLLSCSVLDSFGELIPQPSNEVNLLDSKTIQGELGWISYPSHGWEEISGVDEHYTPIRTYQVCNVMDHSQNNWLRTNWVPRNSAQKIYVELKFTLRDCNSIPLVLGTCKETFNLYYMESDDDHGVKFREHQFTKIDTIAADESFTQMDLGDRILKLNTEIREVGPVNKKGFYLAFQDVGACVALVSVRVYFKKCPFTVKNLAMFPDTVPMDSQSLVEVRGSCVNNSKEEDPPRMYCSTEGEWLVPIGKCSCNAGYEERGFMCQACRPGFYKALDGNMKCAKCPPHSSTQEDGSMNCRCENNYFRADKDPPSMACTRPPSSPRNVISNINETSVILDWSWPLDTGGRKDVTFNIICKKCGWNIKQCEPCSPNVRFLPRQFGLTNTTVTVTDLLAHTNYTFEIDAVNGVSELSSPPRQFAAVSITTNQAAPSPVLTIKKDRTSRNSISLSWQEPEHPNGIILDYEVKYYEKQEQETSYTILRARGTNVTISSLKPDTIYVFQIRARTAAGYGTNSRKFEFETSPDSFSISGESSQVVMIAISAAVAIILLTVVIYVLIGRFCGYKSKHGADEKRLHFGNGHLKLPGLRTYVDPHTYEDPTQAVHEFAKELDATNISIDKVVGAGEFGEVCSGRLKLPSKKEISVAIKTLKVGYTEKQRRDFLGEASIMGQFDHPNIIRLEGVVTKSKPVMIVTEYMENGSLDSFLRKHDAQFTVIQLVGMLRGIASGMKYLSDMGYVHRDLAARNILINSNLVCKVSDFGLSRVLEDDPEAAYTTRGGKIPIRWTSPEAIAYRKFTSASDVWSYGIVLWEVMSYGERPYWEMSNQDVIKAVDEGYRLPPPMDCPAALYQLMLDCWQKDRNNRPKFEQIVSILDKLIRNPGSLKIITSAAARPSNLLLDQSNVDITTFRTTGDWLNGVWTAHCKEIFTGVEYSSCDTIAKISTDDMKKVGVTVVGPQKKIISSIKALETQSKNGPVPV

[2] = target: Ephrin type-A receptor 7 (Homo sapiens) (UniProt Q15375); conditions: at 1 µM
[3] = target: Ephrin type-A receptor 7 (Homo sapiens) (UniProt Q15375); conditions: at 10 µM
[4] = target: T2, Ephrin type-A receptor 8 (Homo sapiens) (UniProt P29322); conditions: at 1 µM
T2 sequence (whole entry): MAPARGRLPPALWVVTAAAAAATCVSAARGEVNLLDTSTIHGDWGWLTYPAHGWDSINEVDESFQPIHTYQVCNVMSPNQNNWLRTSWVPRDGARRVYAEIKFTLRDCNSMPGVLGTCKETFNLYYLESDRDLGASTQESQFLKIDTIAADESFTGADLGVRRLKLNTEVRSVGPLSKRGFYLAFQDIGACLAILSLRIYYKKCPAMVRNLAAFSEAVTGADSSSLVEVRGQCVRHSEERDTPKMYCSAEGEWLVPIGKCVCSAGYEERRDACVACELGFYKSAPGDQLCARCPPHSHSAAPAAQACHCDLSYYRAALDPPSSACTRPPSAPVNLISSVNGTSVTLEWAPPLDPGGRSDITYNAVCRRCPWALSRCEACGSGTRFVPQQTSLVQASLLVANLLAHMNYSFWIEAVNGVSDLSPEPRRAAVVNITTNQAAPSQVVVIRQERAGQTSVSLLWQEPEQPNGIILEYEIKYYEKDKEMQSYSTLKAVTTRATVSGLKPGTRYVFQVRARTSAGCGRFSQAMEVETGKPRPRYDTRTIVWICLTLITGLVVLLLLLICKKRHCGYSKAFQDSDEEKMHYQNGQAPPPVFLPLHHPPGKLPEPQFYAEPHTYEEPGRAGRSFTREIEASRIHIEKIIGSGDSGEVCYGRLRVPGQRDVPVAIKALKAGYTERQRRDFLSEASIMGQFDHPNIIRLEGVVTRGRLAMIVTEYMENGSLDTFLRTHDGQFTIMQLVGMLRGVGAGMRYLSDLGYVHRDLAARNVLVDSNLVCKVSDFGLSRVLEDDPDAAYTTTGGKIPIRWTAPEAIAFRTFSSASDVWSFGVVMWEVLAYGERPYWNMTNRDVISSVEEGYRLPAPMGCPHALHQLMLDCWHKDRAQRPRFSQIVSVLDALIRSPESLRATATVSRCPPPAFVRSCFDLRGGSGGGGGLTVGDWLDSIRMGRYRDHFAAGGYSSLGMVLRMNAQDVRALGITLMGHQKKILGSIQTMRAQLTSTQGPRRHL

[5] = target: T2, Ephrin type-A receptor 8 (Homo sapiens); conditions: at 10 µM
[6] = target: T3, Ephrin type-B receptor 1 (Homo sapiens) (UniProt P54762); conditions: at 1 µM
T3 sequence (whole entry): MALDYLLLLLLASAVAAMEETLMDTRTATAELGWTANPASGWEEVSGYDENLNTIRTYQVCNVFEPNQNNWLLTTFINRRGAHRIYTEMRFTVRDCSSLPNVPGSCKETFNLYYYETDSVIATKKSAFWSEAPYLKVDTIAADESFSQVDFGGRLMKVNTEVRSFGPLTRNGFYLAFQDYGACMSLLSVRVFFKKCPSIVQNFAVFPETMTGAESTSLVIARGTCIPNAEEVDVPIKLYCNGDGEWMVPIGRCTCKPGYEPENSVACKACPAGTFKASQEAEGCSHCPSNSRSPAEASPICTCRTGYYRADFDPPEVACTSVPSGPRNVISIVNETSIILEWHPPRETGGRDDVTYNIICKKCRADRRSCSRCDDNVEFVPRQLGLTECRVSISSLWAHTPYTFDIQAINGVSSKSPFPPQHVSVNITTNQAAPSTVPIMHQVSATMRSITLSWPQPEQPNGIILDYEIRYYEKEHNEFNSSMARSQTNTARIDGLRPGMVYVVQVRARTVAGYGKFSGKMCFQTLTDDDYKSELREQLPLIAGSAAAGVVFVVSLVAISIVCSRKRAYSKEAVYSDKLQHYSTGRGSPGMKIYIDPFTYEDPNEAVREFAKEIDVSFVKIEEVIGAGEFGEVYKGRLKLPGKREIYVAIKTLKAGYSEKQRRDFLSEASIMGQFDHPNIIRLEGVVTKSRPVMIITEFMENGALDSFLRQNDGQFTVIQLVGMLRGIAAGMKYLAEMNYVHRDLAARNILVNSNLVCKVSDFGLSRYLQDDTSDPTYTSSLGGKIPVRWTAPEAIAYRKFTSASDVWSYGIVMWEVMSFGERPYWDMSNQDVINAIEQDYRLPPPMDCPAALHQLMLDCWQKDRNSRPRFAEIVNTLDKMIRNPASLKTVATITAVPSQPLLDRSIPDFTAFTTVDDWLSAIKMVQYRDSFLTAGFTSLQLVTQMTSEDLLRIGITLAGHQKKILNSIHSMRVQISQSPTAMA

[7] = target: T3, Ephrin type-B receptor 1 (Homo sapiens); conditions: at 10 µM
[8] = target: T4, Ephrin type-B receptor 2 (Homo sapiens) (UniProt P29323); conditions: at 1 µM
T4 sequence (whole entry): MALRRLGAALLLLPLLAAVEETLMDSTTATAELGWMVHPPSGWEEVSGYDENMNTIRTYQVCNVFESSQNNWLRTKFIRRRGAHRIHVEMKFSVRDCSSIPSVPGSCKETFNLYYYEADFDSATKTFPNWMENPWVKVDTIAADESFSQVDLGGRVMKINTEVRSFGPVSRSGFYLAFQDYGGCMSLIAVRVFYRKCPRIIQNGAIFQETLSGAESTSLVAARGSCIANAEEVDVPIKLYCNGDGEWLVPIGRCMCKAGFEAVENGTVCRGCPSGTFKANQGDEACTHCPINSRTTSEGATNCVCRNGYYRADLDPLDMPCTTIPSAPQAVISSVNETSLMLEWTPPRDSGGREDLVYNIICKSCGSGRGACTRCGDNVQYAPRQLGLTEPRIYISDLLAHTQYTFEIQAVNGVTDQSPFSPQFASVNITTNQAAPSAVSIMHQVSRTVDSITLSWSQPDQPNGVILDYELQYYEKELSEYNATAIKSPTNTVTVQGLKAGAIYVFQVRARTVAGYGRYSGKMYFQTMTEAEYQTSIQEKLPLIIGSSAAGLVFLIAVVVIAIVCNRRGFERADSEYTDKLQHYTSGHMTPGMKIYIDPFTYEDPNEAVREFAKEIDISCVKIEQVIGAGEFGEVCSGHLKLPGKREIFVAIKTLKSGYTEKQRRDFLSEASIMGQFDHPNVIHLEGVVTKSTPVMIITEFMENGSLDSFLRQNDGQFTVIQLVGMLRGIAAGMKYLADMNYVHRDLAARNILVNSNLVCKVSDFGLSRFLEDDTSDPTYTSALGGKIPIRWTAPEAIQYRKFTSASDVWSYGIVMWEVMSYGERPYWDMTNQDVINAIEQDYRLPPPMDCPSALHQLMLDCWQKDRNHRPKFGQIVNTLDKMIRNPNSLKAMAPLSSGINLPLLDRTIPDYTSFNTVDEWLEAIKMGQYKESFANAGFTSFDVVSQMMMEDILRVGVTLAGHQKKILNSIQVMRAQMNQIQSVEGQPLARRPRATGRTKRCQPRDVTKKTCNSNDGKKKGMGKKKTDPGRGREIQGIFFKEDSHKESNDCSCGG

[9] = target: T4, Ephrin type-B receptor 2 (Homo sapiens); conditions: at 10 µM
[10] = target: T5, Ephrin type-B receptor 4 (Homo sapiens) (UniProt P54760); conditions: at 1 µM
T5 sequence (whole entry): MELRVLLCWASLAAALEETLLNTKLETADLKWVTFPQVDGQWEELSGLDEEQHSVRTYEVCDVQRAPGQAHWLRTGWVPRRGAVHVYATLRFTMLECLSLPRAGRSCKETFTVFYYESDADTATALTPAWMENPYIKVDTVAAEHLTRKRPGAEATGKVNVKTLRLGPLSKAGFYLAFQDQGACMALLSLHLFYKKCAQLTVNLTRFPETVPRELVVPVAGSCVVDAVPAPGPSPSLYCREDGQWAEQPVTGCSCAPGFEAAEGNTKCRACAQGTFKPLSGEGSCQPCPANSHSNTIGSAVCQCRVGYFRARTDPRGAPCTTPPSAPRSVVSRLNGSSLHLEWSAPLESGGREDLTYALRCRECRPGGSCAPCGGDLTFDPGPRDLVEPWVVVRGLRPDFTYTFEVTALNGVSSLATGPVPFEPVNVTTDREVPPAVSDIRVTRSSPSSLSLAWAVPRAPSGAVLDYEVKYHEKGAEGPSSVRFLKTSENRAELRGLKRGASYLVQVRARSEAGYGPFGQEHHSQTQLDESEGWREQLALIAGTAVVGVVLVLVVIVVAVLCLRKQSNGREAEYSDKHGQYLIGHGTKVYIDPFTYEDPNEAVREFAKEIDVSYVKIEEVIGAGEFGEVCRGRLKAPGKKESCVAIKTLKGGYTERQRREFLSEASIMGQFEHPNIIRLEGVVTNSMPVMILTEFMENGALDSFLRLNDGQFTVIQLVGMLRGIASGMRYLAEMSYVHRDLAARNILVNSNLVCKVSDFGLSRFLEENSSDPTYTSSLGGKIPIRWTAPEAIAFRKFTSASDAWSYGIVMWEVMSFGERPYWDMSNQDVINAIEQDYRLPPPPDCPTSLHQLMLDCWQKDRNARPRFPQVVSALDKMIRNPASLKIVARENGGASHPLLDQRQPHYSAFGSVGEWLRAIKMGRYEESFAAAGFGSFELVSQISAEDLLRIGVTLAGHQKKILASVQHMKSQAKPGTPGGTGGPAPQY

[11] = target: T5, Ephrin type-B receptor 4 (Homo sapiens); conditions: at 10 µM
[12] = target: Focal adhesion kinase 1 (Homo sapiens) (UniProt Q05397); conditions: at 1 µM
[13] = target: Ephrin type-A receptor 4 (Homo sapiens) (UniProt P54764); conditions: at 10 µM
[14] = target: Ephrin type-A receptor 5 (Homo sapiens) (UniProt P54756); conditions: at 10 µM
Sequence of Ephrin type-A receptor 5 (Homo sapiens) (P54756 whole entry): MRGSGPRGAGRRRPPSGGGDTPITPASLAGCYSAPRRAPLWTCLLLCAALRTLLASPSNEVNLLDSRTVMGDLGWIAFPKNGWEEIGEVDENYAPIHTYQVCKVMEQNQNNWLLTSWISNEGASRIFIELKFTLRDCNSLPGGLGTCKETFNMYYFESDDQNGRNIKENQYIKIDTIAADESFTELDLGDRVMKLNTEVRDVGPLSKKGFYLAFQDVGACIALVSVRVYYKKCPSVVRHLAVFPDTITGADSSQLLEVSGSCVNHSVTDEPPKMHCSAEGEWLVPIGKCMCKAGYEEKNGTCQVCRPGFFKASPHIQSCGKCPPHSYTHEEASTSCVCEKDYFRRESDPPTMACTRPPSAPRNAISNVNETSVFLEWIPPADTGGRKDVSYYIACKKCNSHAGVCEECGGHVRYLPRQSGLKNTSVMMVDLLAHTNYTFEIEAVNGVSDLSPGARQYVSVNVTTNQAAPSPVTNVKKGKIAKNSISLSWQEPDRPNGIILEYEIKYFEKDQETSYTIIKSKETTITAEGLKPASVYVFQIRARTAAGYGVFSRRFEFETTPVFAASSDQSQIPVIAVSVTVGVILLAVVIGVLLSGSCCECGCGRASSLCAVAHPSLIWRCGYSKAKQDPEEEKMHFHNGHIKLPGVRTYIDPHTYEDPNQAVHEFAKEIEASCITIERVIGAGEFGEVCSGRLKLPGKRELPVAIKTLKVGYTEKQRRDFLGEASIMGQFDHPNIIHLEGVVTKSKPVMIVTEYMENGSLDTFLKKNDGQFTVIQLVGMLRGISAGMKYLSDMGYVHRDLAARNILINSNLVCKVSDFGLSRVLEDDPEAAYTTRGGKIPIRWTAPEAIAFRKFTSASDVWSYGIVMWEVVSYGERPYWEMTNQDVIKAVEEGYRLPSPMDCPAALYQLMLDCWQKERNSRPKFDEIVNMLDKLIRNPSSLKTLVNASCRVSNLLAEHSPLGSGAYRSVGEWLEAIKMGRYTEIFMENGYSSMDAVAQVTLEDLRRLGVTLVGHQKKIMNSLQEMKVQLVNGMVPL

Sequence of Ephrin type-A receptor 7 (Homo sapiens) (Q15375 28-998 limits assumed): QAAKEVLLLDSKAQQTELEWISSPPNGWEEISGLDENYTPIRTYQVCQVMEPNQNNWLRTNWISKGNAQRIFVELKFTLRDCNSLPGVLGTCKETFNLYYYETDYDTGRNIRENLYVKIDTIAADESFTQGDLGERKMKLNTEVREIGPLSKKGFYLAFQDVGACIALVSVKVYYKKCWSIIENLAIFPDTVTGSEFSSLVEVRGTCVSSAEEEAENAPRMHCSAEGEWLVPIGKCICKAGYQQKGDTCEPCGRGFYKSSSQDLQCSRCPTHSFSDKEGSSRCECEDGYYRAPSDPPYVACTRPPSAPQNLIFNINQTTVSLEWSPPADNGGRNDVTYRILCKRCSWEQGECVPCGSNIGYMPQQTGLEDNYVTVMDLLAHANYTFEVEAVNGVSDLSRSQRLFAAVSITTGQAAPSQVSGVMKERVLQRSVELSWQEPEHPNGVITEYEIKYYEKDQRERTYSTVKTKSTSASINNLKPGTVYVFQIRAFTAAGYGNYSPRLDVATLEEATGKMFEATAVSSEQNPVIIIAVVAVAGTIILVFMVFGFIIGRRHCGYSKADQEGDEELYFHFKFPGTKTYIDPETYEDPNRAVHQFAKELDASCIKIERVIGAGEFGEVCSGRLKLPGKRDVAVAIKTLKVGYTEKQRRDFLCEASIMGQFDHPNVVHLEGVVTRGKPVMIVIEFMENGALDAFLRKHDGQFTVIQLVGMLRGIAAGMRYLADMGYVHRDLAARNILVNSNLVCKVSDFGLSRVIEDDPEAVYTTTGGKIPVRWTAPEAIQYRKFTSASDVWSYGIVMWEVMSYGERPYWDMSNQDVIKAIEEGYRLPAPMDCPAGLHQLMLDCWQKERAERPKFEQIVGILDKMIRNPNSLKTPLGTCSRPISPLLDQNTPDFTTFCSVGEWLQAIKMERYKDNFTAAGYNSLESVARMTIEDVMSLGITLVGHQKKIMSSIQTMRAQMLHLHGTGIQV
Sequence of Focal adhesion kinase 1 (Homo sapiens) (Q05397 2-1052 limits assumed): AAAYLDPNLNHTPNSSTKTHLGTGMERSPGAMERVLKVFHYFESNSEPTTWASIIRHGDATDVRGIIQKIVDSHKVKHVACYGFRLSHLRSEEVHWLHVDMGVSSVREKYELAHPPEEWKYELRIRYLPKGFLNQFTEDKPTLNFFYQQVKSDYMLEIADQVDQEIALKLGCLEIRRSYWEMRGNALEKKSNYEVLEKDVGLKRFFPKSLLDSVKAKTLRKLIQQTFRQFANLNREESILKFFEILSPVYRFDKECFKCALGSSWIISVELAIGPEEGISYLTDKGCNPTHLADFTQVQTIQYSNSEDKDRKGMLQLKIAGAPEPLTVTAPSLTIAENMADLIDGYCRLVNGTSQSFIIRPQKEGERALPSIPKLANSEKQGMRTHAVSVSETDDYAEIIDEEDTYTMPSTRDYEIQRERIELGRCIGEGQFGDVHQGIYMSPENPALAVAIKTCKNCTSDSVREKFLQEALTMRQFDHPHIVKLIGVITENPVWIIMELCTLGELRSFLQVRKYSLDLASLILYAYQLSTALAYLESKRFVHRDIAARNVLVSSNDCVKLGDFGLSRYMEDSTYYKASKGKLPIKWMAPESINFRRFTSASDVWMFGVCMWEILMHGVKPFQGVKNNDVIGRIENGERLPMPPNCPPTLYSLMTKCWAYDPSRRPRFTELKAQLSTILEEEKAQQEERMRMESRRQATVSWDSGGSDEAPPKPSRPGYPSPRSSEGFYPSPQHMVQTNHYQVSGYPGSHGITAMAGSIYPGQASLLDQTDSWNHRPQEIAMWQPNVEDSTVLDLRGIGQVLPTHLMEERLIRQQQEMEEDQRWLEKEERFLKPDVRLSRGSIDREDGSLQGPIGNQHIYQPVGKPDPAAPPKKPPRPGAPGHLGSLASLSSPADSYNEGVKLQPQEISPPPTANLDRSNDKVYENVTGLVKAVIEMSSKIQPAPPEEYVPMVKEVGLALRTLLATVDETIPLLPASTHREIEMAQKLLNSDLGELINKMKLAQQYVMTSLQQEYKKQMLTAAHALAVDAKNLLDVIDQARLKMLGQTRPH
Sequence of Ephrin type-A receptor 4 (Homo sapiens) (P54764 whole entry): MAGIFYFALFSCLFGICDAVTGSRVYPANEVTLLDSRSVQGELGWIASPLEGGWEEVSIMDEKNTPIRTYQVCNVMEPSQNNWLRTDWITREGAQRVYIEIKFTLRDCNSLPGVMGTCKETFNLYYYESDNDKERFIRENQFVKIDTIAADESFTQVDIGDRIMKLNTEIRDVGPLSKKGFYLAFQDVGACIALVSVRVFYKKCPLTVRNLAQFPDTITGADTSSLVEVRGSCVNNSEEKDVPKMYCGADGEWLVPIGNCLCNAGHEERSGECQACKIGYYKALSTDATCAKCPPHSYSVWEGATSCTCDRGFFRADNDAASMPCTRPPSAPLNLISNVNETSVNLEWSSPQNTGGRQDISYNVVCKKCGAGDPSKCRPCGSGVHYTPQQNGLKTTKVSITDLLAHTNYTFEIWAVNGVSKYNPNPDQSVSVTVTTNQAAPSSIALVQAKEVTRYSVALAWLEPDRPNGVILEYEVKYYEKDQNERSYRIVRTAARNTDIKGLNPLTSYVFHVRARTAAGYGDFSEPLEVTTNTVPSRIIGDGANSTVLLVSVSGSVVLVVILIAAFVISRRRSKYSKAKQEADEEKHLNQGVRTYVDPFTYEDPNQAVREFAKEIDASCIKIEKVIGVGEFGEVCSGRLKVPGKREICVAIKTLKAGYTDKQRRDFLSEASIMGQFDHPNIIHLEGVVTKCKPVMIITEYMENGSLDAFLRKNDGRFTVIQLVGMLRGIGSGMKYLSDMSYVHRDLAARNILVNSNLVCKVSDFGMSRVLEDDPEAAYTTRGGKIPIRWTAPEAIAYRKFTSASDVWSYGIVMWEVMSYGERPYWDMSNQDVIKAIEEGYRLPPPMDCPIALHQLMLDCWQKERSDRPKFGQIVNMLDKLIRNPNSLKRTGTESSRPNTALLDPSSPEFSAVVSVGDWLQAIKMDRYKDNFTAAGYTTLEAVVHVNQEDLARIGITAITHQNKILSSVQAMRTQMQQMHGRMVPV

SMILES: O=C1Cc2c([nH]c3ccc(Br)cc23)-c2ccccc2N1
- residual activity [1]: 58%
- residual activity [2]: 98%
- residual activity [3]: 72%
- residual activity [4]: 95%
- residual activity [5]: 82%
- residual activity [6]: 98%
- residual activity [7]: 76%
- residual activity [8]: 121%
- residual activity [9]: 120%
- residual activity [10]: 89%
- residual activity [11]: 71%
- residual activity [12]: 82%

SMILES: Nc1ncnc2c1cnn2-c1ccccc1
- residual activity [1]: 84%
- residual activity [13]: 97%
- residual activity [14]: 88%
- residual activity [2]: 102%
- residual activity [3]: 97%
- residual activity [4]: 100%
- residual activity [5]: 95%
- residual activity [10]: 95%
- residual activity [11]: 102%
- residual activity [12]: 137%
